This is an account of results in PubChem BioAssay (EPA / NIEHS).

Assay [1] in a line: APR_HepG2_CellCycleArrest_24hr: Apredica 24-hour HepG2 Assay for Cell Cycle Arrest (AID 2282905).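 Further: cell cycle arrest scored as ratio of 2N to 4N nuclear DNA content.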 The following applies: imaging, actives raise or lower the signal. In a few lines:
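Cell cycle arrest is scored from nuclear DNA content measured by high-content imaging of Hoechst 33342-stained HepG2 cells following 24-hour treatment at ten concentrations up to 200 uM, with DMSO as baseline.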

A short description of assay [2]: APR_HepG2_NuclearSize_24hr: Apredica 24-hour HepG2 Assay for Nuclear Size (AID 2282907). The following applies: high-content imaging, actives raise or lower the signal. In a few lines: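 Compounds in DMSO (final 0.5%) were added to human HepG2 hepatoma cells at ten concentrations up to 200 uM for 24 hr. Fixed nuclei were stained with Hoechst 33342, and nuclear diameter was quantified from automated images.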

Assay [3] in a line: APR_HepG2_CellLoss_24hr: Apredica 24-hour HepG2 Assay for Cell Loss (AID 2282908).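 On AC50: fit in both directions so a hit may be cell loss or gain.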 The conditions noted are these: high-content imaging. An outline of the steps:
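Cell number is quantified by fluorescence imaging of Hoechst 33342-stained nuclei following dosing at 0.39–200 uM in 0.5% DMSO. Curves are fitted in both directions from the DMSO baseline.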

Assay [4] in a line: APR_HepG2_MicrotubuleCSK_24hr: Apredica 24-hour HepG2 Assay for Microtubule CSK Stabilty (AID 2282909). The following applies: HepG2 microtubule cytoskeleton imaging, actives raise or lower the signal. In a few lines:
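Steps: dose HepG2 for 24 h (0.39–200 uM, 0.5% DMSO); fix 30 min in 3.7% formaldehyde at room temperature; permeabilize; stain alpha-tubulin 60 min; image microtubule cytoskeleton at 20x. Signal change fitted in both directions relative to DMSO.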

A short description of assay [5]: APR_HepG2_MitoticArrest_24hr: Apredica 24-hour HepG2 Assay for Mitotic Arrest (AID 2282910). The conditions noted are these: high-content imaging, actives raise or lower the signal. An outline of the steps:
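Compounds are dosed onto HepG2 cells across ten concentrations up to 200 uM for 24 hr. Cells are then fixed in 3.7% formaldehyde, permeabilised, and labelled for phospho-histone H3 and nuclei; images are scored by cell cycle analysis and fitted bidirectionally relative to DMSO.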

Assay [6] can be described thus: APR_HepG2_MitoMembPot_24hr: Apredica 24-hour HepG2 Assay for Mitochondrial Membrane Potential (AID 2282911). The following applies: imaging, actives raise or lower the signal. In a few lines:
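Human hepatoma HepG2 cultures received ten compound concentrations up to 200 uM for 24 hr. Membrane-potential dye signal, captured by automated fluorescence microscopy, was scored for gain or loss against DMSO controls.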

Assay [7] in a line: APR_HepG2_MitoMass_24hr: Apredica 24-hour HepG2 Assay for Mitochondrial Mass (AID 2282912). The conditions noted are these: high-content imaging, actives raise or lower the signal. In a few lines: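 The liver line HepG2 was dosed in duplicate across a 0.39–200 uM series, with final DMSO held at 0.5% v/v, and harvested at 24 hr. High-content imaging measured mitochondrial dye staining.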

Assay [8] is described as follows: APR_HepG2_p53Act_24hr: Apredica 24-hour HepG2 Assay for p53 Activation (AID 2282913).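 Further: p53 protein immunofluorescence averaged per cell in HepG2 with Hoechst nuclei.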 The conditions noted are these: high-content imaging, actives raise or lower the signal. In a few lines:
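Automated fluorescence imaging quantifies p53 immunostaining in HepG2 cells after a 24 hr exposure (0.39–200 uM, duplicate, 0.5% DMSO). Nuclei are located by Hoechst 33342 staining.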

Assay [9] in a line: APR_HepG2_CellCycleArrest_72hr: Apredica 72-hour HepG2 Assay for Cell Cycle Arrest (AID 2282914). The conditions noted are these: high-content imaging, actives raise or lower the signal. In a few lines: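 Cell cycle arrest in HepG2 was scored from nuclear DNA content after 72 hr compound treatment (0.39–200 uM). Activity, either gain or loss, was fitted against the DMSO baseline.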

Assay [10] in a line: APR_HepG2_CellLoss_72hr: Apredica 72-hour HepG2 Assay for Cell Loss (AID 2282915). The conditions noted are these: high-content imaging. An outline of the steps:
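Cell number comes from Hoechst 33342-labelled nuclei, imaged at 20x after 3.7% formaldehyde fixation. Dosing was 0.39–200 uM, ten concentrations in duplicate, 0.5% DMSO final, for 72 h. Bidirectional fit relative to DMSO baseline.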

The nature of assay [11]: APR_HepG2_P-H2AX_72hr: Apredica 72-hour HepG2 Assay for H2AX Phosphorylation (AID 2282916).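 Further: phospho-histone H2A.x immunostain intensity per cell marking DNA damage.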 The following applies: imaging, actives raise or lower the signal. In a few lines:
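Following 72 hr treatment with 0.39–200 uM compound, HepG2 cells were formaldehyde-fixed, permeabilized and stained for phospho-H2A.x; signal was measured by high-content imaging and fitted bidirectionally against DMSO controls.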

Assay [12] in a line: APR_HepG2_MitoticArrest_72hr: Apredica 72-hour HepG2 Assay for Mitotic Arrest (AID 2282918). The following applies: high-content imaging, actives raise or lower the signal. An outline of the steps:
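Mitotic arrest in HepG2 is scored from phospho-histone H3 staining after 72 hr dosing across 0.39–200 uM, with DMSO at 0.5% v/v. Nuclei are identified by Hoechst 33342 and fluorescence intensity is quantified per cell.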

Assay [13] in a line: APR_HepG2_MicrotubuleCSK_72hr: Apredica 72-hour HepG2 Assay for Microtubule CSK Stabilty (AID 2282919). The following applies: HepG2 microtubule cytoskeleton, high-content imaging, actives raise or lower the signal. In a few lines:
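Read-out is tubulin fluorescence intensity from high-content imaging of HepG2 cells, with nuclei identified by Hoechst 33342. Treatment lasts 72 h at 0.39–200 uM, and curves are fitted bidirectionally against the DMSO negative control.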

Assay [14] in a line: APR_HepG2_P-H2AX_24hr: Apredica 24-hour HepG2 Assay for H2AX Phosphorylation (AID 2282920). The conditions noted are these: high-content imaging, actives raise or lower the signal. In a few lines: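 Signal comes from a FITC-labeled secondary detecting phospho-histone H2A.x in fixed HepG2 cells, quantified by automated imaging at 20x. Dosing ran 24 hr across 0.39–200 uM with 0.5% v/v DMSO.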

The nature of assay [15]: APR_HepG2_StressKinase_72hr: Apredica 72-hour HepG2 Assay for Stress Kinase (AID 2282921). The conditions noted are these: HepG2 stress kinase (phospho-c-Jun) imaging, actives raise or lower the signal. In a few lines: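 Fluorescence intensity of Cy3-tagged anti-phospho-c-Jun antibody, quantified per cell from Hoechst-defined nuclei across six images per well, served as the read-out following 72 h exposure (0.39–200 uM, 0.5% v/v DMSO).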

A short description of assay [16]: APR_HepG2_StressKinase_24hr: Apredica 24-hour HepG2 Assay for Stress Kinase (AID 2282922). The following applies: HepG2 stress kinase (phospho-c-Jun) imaging, actives raise or lower the signal. An outline of the steps: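 HepG2, 24 hr dosing, 0.39–200 uM in duplicate, 0.5% DMSO; formaldehyde fix (3.7%), 0.5% Triton X-100; anti-phospho-c-Jun + Cy3 secondary, Hoechst counterstain; ArrayScan imaging; bidirectional curve fit vs DMSO baseline.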

Assay [17] is described as follows: APR_HepG2_NuclearSize_72hr: Apredica 72-hour HepG2 Assay for Nuclear Size (AID 2282925). The conditions noted are these: high-content imaging, actives raise or lower the signal. In a few lines: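 HepG2; cpd 0.39–200 uM, 10 conc, duplicate; 72 h; DMSO 0.5% v/v; fix 3.7% formaldehyde 30 min RT; Triton permeabilization; Hoechst 2 ug/mL; HCS imaging 20x; nuclear diameter; gain/loss fit vs DMSO.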

Assay [18] in a line: ATG_CRE_CIS: Attagene CIS-FACTORIAL HepG2 Assay for human cAMP Responsive Element (CRE) binding protein 3 (AID 2282926). The conditions noted are these: HepG2 CRE cis-reporter, Attagene multiplexed mRNA; actives raise or lower the signal. In a few lines: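 We dosed HepG2 cells bearing multiple cis-promoter reporter units for 24 h and measured reporter mRNA by RT-PCR with capillary electrophoresis detection. Bidirectional concentration-response fitting used DMSO as negative control.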

Assay [19] concerns the target CCAAT/enhancer-binding protein beta (Homo sapiens) (UniProt P17676). The experiment in a line: ATG_C_EBP_CIS: Attagene CIS-FACTORIAL HepG2 Assay for human CCAAT/Enhancer Binding Protein (C/EBP) beta (AID 2282927). The conditions noted are these: HepG2 Attagene cis-factorial transcription factor reporter; actives raise or lower the signal. An outline of the steps:
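Changes in reporter mRNA, rather than exogenous chimeric receptor activity, reflect native C/EBP signalling in transfected HepG2 cells dosed for 24 h; transcripts are detected by RT-PCR and capillary electrophoresis.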

Activity calls are given as the source filed them. How the source made its calls: active means hit-call score of the fitted dose curve at least 0.9, where 1 is the maximum; inactive means score below 0.9.

CCAAT/enhancer-binding protein beta (Homo sapiens), sequence (P17676 whole entry, looked up): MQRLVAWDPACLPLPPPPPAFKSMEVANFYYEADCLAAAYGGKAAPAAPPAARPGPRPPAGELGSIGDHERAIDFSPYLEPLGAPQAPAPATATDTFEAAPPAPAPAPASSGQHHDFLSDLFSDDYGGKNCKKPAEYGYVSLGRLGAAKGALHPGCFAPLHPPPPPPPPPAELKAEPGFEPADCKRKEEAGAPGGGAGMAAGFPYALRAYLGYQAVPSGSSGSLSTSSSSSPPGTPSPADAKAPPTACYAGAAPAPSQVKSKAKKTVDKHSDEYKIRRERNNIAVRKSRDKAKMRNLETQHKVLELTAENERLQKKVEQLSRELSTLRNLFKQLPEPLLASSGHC

In the case of `CC(C)(c1ccccc1)c1ccc(O)c(C(C)(C)c2ccccc2)c1`, the compound was called inactive in [1], in assay [4], in assay [5], in assay [7], in [9] and in [11]. The result in assay [13], in [15], in assay [17] and in [19] was inactive. Besides, the AC50 – broadly, the concentration giving half of the maximal activity seen – is 22 µM (active) in assay [2]; 28.1 µM (active) in [3]; 29.4 µM (active) in [6]; 40.8 µM (active) in assay [8]; 31.2 µM (active) in assay [10]; 29.8 µM (active) in [12]. Besides, the AC50 in assay [14] was 69.5 µM (active); in [16] it was 134 µM (active); in [18], 2.2 µM (active).

Turning to `CC(C)(OO)c1ccccc1`, the half-maximal activity concentration (AC50) in assay [1] was 78.4 µM (active); in assay [2], 65.1 µM (active); in assay [3], 72.2 µM (active); in assay [4] it was 75.3 µM (active); in assay [5], 71.4 µM (active); in assay [6], 96.2 µM (active). The AC50 in [8] was 65.8 µM (active); in [9], 88.8 µM (active); in [10], 59.9 µM (active); in assay [11], 56.7 µM (active); in [12], 59.4 µM (active); in [14] it was 69.3 µM (active). In assay [15], the AC50 is 49.4 µM (active). The outcome in [7], in [13], in [16], in [17], in assay [18] and in assay [19] was inactive.

`CN(C)N=O`: the outcome in [1], in assay [2], in assay [3], in assay [4], in assay [5] and in assay [6] was inactive. The compound was called inactive in assay [7], in assay [8], in assay [9], in [10], in [11] and in assay [12]. Moreover, the compound was called inactive in assay [13], in assay [14], in assay [15], in [16], in assay [17] and in [18]. The outcome in assay [19] was inactive.

Take `CCC(=O)C(CC(C)N(C)C)(c1ccccc1)c1ccccc1` (stereo unspecified): the AC50 in assay [1] is 25.1 µM (active); in assay [10], 73.6 µM (active); in assay [11], 73.5 µM (active); in assay [12] it was 75.6 µM (active); in assay [13], 81.3 µM (active); in assay [15] it was 78.9 µM (active). For the same compound, the result in assay [2], in [3], in assay [4], in [5], in assay [6] and in [7] was inactive. Also, the result in [8], in [9], in assay [14], in assay [16], in assay [17] and in assay [18] was inactive. For the same compound, in [19], the outcome was inactive.
